Drawing on PubChem BioAssay (NCATS), this text covers max response, Potency and outcome for 36 compounds.

Values joined by “and” are separate entries in the source; they are usually repeats but may differ in a detail not shown here. Equal values may be shown once. Results filed as inconclusive are left out. Active and inactive are the calls of the source. Calls follow the shape of the dose curve; as a rule, active = well fitted inhibition curve with a large enough effect; inconclusive = small, poorly fitted or top-dose-only effect; inactive = flat fitted curve, though single readings scatter.
% is scaled to controls: 0 for no effect and ±100 for the full control effect; potency is read from the fitted curve at half-maximal effect.

One assay deals with KB-3-1. Kind of assay: Cytotoxic Profiling of Annotated Libraries Using Quantitative High-Throughput Screening (AID 1296008). Also: nearly all actives have a fitted effect of over 60% in size. The following applies: Five cell lines viability, CellTiter-Glo ATP luminescence, 48-72 h; max response: active compounds read low. In outline:
(§1)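 Cells exposed to compounds for 48 or 72 hr at 37 degrees Celsius. Viability read as ATP-coupled luminescence with CellTiter-Glo after 10 min at room temperature.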
In general terms: In ATP-based viability assays light output follows the ATP content of the culture.
For `COc1ccc(-c2coc3cc(O)ccc3c2=O)cc1`, the max response was 7.74% (inactive).
`CN(C[C@@H]1COCCO1)S(=O)(=O)Nc1ccc2ccc3ncc(-c4cnn(C)c4)cc3c(=O)c2c1`: the Potency is 7.43 µM (active).
For the compound `CN(C)c1cc(NC(=O)CNC(C)(C)C)c(O)c2c1C[C@@H]1C[C@H]3[C@H](N(C)C)C(=O)C(C(N)=O)=C(O)[C@@]3(O)C(=O)C1=C2O`, the max response was -10.5% (inactive).
The same measure, in the same setting: under `CCN(CC)C(=O)c1ccc(O)c(OC)c1` stands 2.39% (inactive) and -3.02% (inactive); under `CC(C)NCC(O)COc1cccc2[nH]ccc12` (configuration not stated), 13.5% (inactive) and 2.02% (inactive).
The same measure, in the same setting: for `O=c1cc(CN2CCOCC2)occ1OCCCCCSc1ccnc2cc(C(F)(F)F)ccc12` the value was -24.2% (inactive).
On the same count and under the same terms, under `OC[C@H]1O[C@@H](n2cnc3c2NC=NC[C@@H]3O)C[C@H]1O` stands -3.46% (inactive).
In the case of `COc1ccc(-c2nc(N3CCOCC3)c3sc(CN(C)c4ncc(C(=O)NO)cn4)cc3n2)cn1`, the Potency is 0.0264 µM (active).
Consider `COc1ccc(-c2cc(=O)c3c(O)cc(O)cc3o2)cc1O`, for which the max response is -19.6% (inactive).
Turning to `O=c1cc(N2CCOCC2)oc2c(-c3cccc4c3sc3ccccc34)cccc12`, the result was inactive.
In the case of `O=C(OCC#CCSc1nnc(-c2cccc3ccccc23)o1)c1cc2ccccc2s1`, the max response is -5.32% (inactive).
Same read-out and setting: under `CCC(CC)[C@H](NC(C)=O)[C@@H]1[C@H](O)[C@@H](C(=O)O)C[C@@H]1N=C(N)N` stands 7.98% (inactive).
Turning to `CCN(CC)CCOc1ccc(C(=C(Cl)c2ccccc2)c2ccccc2)cc1`, the result was inactive.
Consider `COC(=O)C1=CO[C@@H](O)[C@@H]2C(CO)=CC[C@@H]12`, for which the max response is -1.15% (inactive).
On to `Nc1ncnc2ccccc12`, for which the call was inactive.
Regarding `CN1C[C@H]2c3ccccc3Oc3ccc(Cl)cc3[C@@H]2C1`, the max response is -7.18% (inactive).
Same read-out and setting: under `CO[C@H]1C[C@@H]2CC[C@@H](C)[C@@](O)(O2)C(=O)C(=O)N2CCCC[C@@H]2C(=O)O[C@H]([C@@H](C)C[C@@H]2CC[C@H](O)[C@H](OC)C2)CC(=O)[C@H](C)C=C(C)[C@@H](O)[C@@H](OC)C(=O)[C@H](C)C[C@H](C)C=CC=CC=C1C` stands -8.34% (inactive); under `CC(C)C(C)C=CC(C)C1CCC2C3=CC=C4CC(O)CCC4(C)C3CCC21C` (configuration not stated), 1.29% (inactive).
Turning to `O=c1cc(-c2cccc3c2Sc2ccccc2S3)oc(N2CCOCC2)c1`, the outcome was inactive.
Regarding `CC(C)(Cc1ccc2ccccc2c1)NC[C@@H](O)COc1cccc(Cl)c1C#N`, the max response was 2.48% (inactive).
For `CC(C)(C)c1ccc(C(O)CCCN2CCC(C(O)(c3ccccc3)c3ccccc3)CC2)cc1` (configuration not stated), the max response is -14.6% (inactive) and -4.64% (inactive).
Still for that read-out and setting: under `O=C1Nc2ccc(Cl)cc2C(C#CC2CC2)(C(F)(F)F)O1` (configuration not stated) stands -17.5% (inactive).
Same read-out and setting: under `O=C1C[C@@H](c2ccc(O)cc2)Oc2cc(O)cc(O)c21` stands 7.82% (inactive); under `Cc1[nH]c(C=C2C(=O)Nc3ccc(S(=O)(=O)Cc4c(Cl)cccc4Cl)cc32)c(C)c1C(=O)N1CCC[C@H]1CN1CCCC1`, 1.95% (inactive); under `CC1(C)CCC(CN2CCN(c3ccc(C(=O)NS(=O)(=O)c4ccc(NCC5CCOCC5)c([N+](=O)[O-])c4)c(Oc4cnc5[nH]ccc5c4)c3)CC2)=C(c2ccc(Cl)cc2)C1`, 0.966% (inactive).
In the case of `Cc1c[nH]c(C=C2C(=O)Nc3ccccc32)c1CCC(=O)O`, the max response is -13.5% (inactive).
Still for that read-out and setting: for `COc1cccc(-c2cc(=O)c3ccccc3o2)c1N` the value was -0.147% (inactive).
As to `CCOC1OC(=O)C[C@H]1NC(=O)[C@@H]1CCCN1C(=O)[C@@H](NC(=O)c1ccc(N)c(Cl)c1)C(C)(C)C` (some centres not stated), the call was inactive.
As to `O=C(O)C(O)Cc1ccc(O)c(O)c1` (configuration not stated), the max response is 5.06% (inactive).
On the same count and under the same terms, for `CC=C(C)C(=O)O[C@H]1C(C)=C[C@]23C(=O)[C@@H](C=C(CO)[C@@H](O)[C@]12O)[C@H]1[C@@H](C[C@H]3C)C1(C)C` the value was -20.1% (inactive); for `COc1ccc2cccc(CCNC(C)=O)c2c1`, 2.52% (inactive).
Turning to `O=c1c(O)c(-c2ccc(O)cc2)oc2cc(O)cc(O)c12`, the result was inactive.
The same measure, in the same setting: for `Nc1ncnc2c1ncn2[C@@H]1O[C@H](CO)C[C@@H]1O` the value was “inactive”.
For `C[N+](C)(C)CCCCCC[N+](C)(C)C`, the max response is 21.4% (inactive).
Turning to `NC(=O)NN=Cc1ccc([N+](=O)[O-])o1`, the max response was 2.76% (inactive).
Still for that read-out and setting: under `CC(=O)N[C@@H](CS)C(=O)O` stands 0.129% (inactive).

The subject of the next assay is NIH3T3. The assay is described as above. The following applies: Five cell lines viability, CellTiter-Glo ATP luminescence, 48-72 h; max response: active compounds read low. The procedure, abridged: as §1
In the case of `COc1ccc(-c2coc3cc(O)ccc3c2=O)cc1`, the max response is -7.78% (inactive).
For `CN(C[C@@H]1COCCO1)S(=O)(=O)Nc1ccc2ccc3ncc(-c4cnn(C)c4)cc3c(=O)c2c1`, the Potency is 1.32 µM (active) and 8.2 µM (active).
As to `CN(C)c1cc(NC(=O)CNC(C)(C)C)c(O)c2c1C[C@@H]1C[C@H]3[C@H](N(C)C)C(=O)C(C(N)=O)=C(O)[C@@]3(O)C(=O)C1=C2O`, the max response is -1.41% (inactive).
Still for that read-out and setting: for `CCN(CC)C(=O)c1ccc(O)c(OC)c1` the value was -4.21% (inactive).
Turning to `CC(C)NCC(O)COc1cccc2[nH]ccc12` (configuration not stated), the max response is -7.28% (inactive) and 1.44% (inactive).
On the same count and under the same terms, for `O=c1cc(CN2CCOCC2)occ1OCCCCCSc1ccnc2cc(C(F)(F)F)ccc12` the value was 0.796% (inactive).
For `OC[C@H]1O[C@@H](n2cnc3c2NC=NC[C@@H]3O)C[C@H]1O`, the outcome was inactive.
In the case of `COc1ccc(-c2nc(N3CCOCC3)c3sc(CN(C)c4ncc(C(=O)NO)cn4)cc3n2)cn1`, the Potency is 118 nM (active).
On to `COc1ccc(-c2cc(=O)c3c(O)cc(O)cc3o2)cc1O`, for which the max response is -2.97% (inactive).
As for `O=c1cc(N2CCOCC2)oc2c(-c3cccc4c3sc3ccccc34)cccc12`, the Potency was 16600 nM (active).
With `O=C(OCC#CCSc1nnc(-c2cccc3ccccc23)o1)c1cc2ccccc2s1`, the call was inactive.
Same read-out and setting: under `CCC(CC)[C@H](NC(C)=O)[C@@H]1[C@H](O)[C@@H](C(=O)O)C[C@@H]1N=C(N)N` stands “inactive”.
Regarding `CCN(CC)CCOc1ccc(C(=C(Cl)c2ccccc2)c2ccccc2)cc1`, the max response was 2.62% (inactive).
As for `COC(=O)C1=CO[C@@H](O)[C@@H]2C(CO)=CC[C@@H]12`, the compound was called inactive.
With `Nc1ncnc2ccccc12`, the max response is -0.365% (inactive).
The same measure, in the same setting: for `CN1C[C@H]2c3ccccc3Oc3ccc(Cl)cc3[C@@H]2C1` the value was -1.33% (inactive) and 3.58% (inactive).
Turning to `CO[C@H]1C[C@@H]2CC[C@@H](C)[C@@](O)(O2)C(=O)C(=O)N2CCCC[C@@H]2C(=O)O[C@H]([C@@H](C)C[C@@H]2CC[C@H](O)[C@H](OC)C2)CC(=O)[C@H](C)C=C(C)[C@@H](O)[C@@H](OC)C(=O)[C@H](C)C[C@H](C)C=CC=CC=C1C`, the outcome was “inactive; activator”.
With `CC(C)C(C)C=CC(C)C1CCC2C3=CC=C4CC(O)CCC4(C)C3CCC21C` (configuration not stated), the max response is -6.24% (inactive).
On to `O=c1cc(-c2cccc3c2Sc2ccccc2S3)oc(N2CCOCC2)c1`, for which the compound was classed as inactive.
In the case of `CC(C)(Cc1ccc2ccccc2c1)NC[C@@H](O)COc1cccc(Cl)c1C#N`, the max response was -24.7% (inactive).
For the compound `CC(C)(C)c1ccc(C(O)CCCN2CCC(C(O)(c3ccccc3)c3ccccc3)CC2)cc1` (configuration not stated), the max response was -3.57% (inactive).
Same read-out and setting: under `O=C1Nc2ccc(Cl)cc2C(C#CC2CC2)(C(F)(F)F)O1` (configuration not stated) stands -6.53% (inactive); under `O=C1C[C@@H](c2ccc(O)cc2)Oc2cc(O)cc(O)c21`, 1.63% (inactive).
Turning to `Cc1[nH]c(C=C2C(=O)Nc3ccc(S(=O)(=O)Cc4c(Cl)cccc4Cl)cc32)c(C)c1C(=O)N1CCC[C@H]1CN1CCCC1`, the max response was -20.1% (inactive).
On the same count and under the same terms, for `CC1(C)CCC(CN2CCN(c3ccc(C(=O)NS(=O)(=O)c4ccc(NCC5CCOCC5)c([N+](=O)[O-])c4)c(Oc4cnc5[nH]ccc5c4)c3)CC2)=C(c2ccc(Cl)cc2)C1` the value was -21% (inactive) and 4.74% (inactive); for `Cc1c[nH]c(C=C2C(=O)Nc3ccccc32)c1CCC(=O)O`, -18.5% (inactive).
Take `COc1cccc(-c2cc(=O)c3ccccc3o2)c1N`: the compound was called inactive.
On the same count and under the same terms, under `CCOC1OC(=O)C[C@H]1NC(=O)[C@@H]1CCCN1C(=O)[C@@H](NC(=O)c1ccc(N)c(Cl)c1)C(C)(C)C` (some centres not stated) stands “inactive”.
`O=C(O)C(O)Cc1ccc(O)c(O)c1` (configuration not stated): the max response was -0.893% (inactive).
For the compound `CC=C(C)C(=O)O[C@H]1C(C)=C[C@]23C(=O)[C@@H](C=C(CO)[C@@H](O)[C@]12O)[C@H]1[C@@H](C[C@H]3C)C1(C)C`, the max response was -20.8% (inactive).
For the compound `COc1ccc2cccc(CCNC(C)=O)c2c1`, the max response is -3.32% (inactive).
Regarding `O=c1c(O)c(-c2ccc(O)cc2)oc2cc(O)cc(O)c12`, the max response was -2.9% (inactive).
As to `Nc1ncnc2c1ncn2[C@@H]1O[C@H](CO)C[C@@H]1O`, the max response was -2.75% (inactive).
On to `C[N+](C)(C)CCCCCC[N+](C)(C)C`, for which the compound was classed as inactive.
For the compound `NC(=O)NN=Cc1ccc([N+](=O)[O-])o1`, the result was inactive.
Take `CC(=O)N[C@@H](CS)C(=O)O`: the outcome was inactive.
